CYP2C9 act: activators of human CYP2C9 | hit rate 1.4% among 96,000 | recombinant CYP2C9, luciferin-H conversion, luminescence; stronger effect = higher value; factor 1 = untreated enzyme, 0 = blocked | activation factor at 5 µM;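 active = activation factor of 2 or more for CYP2C9 at a 5 µM dose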;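 note: 0 = sulfaphenazole-blocked wells and 1 = vehicle-only wells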
CYP2C19 activ: activators of human cytochrome P450 2C19; P33261; recombinant CYP2C19, luciferin-H EGE luminescence; stronger effect = higher value; 0 = fully inhibited enzyme, 1 = untreated enzyme; activation factor at 5 µM; 96,000 tested, under 10 active; AID 1025;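 active = activation factor of at least 2 at 5 µM in the primary screen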;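 note: 0 = wells with 2.5 mM tranylcypromine and 1 = vehicle-only wells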
Target sequence (P33261 whole entry, looked up): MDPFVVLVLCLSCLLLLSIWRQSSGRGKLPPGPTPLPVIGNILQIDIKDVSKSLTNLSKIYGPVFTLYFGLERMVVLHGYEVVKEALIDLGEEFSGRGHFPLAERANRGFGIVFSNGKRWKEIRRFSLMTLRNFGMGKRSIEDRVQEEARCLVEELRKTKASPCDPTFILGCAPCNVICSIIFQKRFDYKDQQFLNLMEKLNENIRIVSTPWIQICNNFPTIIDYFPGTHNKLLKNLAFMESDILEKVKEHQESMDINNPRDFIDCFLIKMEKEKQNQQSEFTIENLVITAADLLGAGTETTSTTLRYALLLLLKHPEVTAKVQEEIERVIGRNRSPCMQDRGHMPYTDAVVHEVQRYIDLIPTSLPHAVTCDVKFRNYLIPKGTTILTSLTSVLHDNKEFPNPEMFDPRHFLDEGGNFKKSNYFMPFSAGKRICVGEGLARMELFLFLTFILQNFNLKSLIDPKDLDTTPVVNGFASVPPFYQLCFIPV
sEH activator: activators of human soluble epoxide hydrolase; P34913; purified human sEH enzymatic activity, activator screen; activation, % at 2 µM; hit rate 0.04% among 91,000; AID 717; in the data active = activation above about 37%
CYP2C9 inhib: inhibitors of human CYP2C9; P11712; CYP2C9 Supersomes, luciferin-H conversion, luminescence; inhibition, % at 5 µM; hit rate 20% among 96,000; AID 777;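 active = blocking of liver enzyme CYP2C9 beyond about 50% at 5 µM, limit read from the data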
CYP2C19 inh: inhibitors of human CYP2C19; hit rate 21% among 96,000; CYP2C19 Supersomes, luciferin-H EGE luminescence, 30 min; inhibition, % at 5 µM;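 active = CYP2C19 inhibition above a set limit at 5 µM in the primary screen, cut at about 50% in these data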;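 note: plate controls were negative control wells for no effect and 2.5 mM tranylcypromine positive control for full effect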
sEH inhibitor: inhibitors of human soluble epoxide hydrolase. P34913. hit rate 0.34% among 91,000. inhibition, % at 2 µM. recombinant human sEH enzymatic activity assay; in the data active = inhibition above about 80%
* marks the source's active call; other numbers are inactive results; nt = not tested or not shown. A selection: hits, their analogues and other compounds. The true share with any hit is near 27%.

SMILES | CYP2C9 act | CYP2C19 activ | sEH activator | CYP2C9 inhib | CYP2C19 inh | sEH inhibitor
CCn1c(=O)cc(C(=O)OC)sc1=Nc1ccc(F)c(F)c1 | 0.3 | 0 | 15.2 | 75.0* | 98.5* | -18.3
CCCc1cc(-c2[nH]ncc2-c2ccc(C(=O)OCC)o2)c(O)cc1O | 0 | 0.3 | 8.9 | 97.9* | 70.4* | -9.3
CC1(C)C(c2ccc(Cl)cc2)=[N+]([O-])C2(CCCC/C2=N\O)N1O (stereo unspecified) | 1 | 0.7 | 0.3 | 4.4 | 27.0 | -1.7
CCOC(=O)C1=C(C)NC(SCC(=O)Nc2cc(C)on2)=C(C#N)C1c1cccs1 (stereo unspecified) | 0.1 | 0.1 | -7.5 | 94.7* | 91.2* | 10.7
CC1(C)C(c2cccs2)=[N+]([O-])C2(CCCCC/C2=N\NC(N)=O)N1O (stereo unspecified) | 1.1 | 1.1 | 2.6 | -14.5 | -12.7 | -0.2
CSc1ccc(N2CCN(CCCNC(=O)Nc3ccccc3F)CC2)cc1 | 0.8 | 0.8 | -50.6 | 21.0 | 20.2 | 51.3
CCC(=O)Nc1ccc(/C(C)=N\NS(=O)(=O)c2ccc(C)cc2)cc1 | 0.4 | 0.8 | 2.5 | 61.4* | 15.9 | -1.3
O=C(NCc1cccnc1)C1c2ccccc2C(=O)N1C1CCCC1 (stereo unspecified) | 0.7 | 0.3 | nt | 32.5 | 74.7* | nt
Cc1ccc(S(=O)(=O)Nc2ccc(S(=O)(=O)NC(C)(C)C)cc2)cc1 | 0.1 | 0.5 | 11.3 | 86.6* | 48.1 | -9.1
CC(c1nnc(SCC(=O)N2CCc3ccccc32)n1-c1ccc(Cl)cc1)N(C)C (stereo unspecified) | 0.8 | 0.4 | 12.5 | 20.9 | 61.1* | -9.2
COc1cc2c(cc1NC(=O)Cn1cnc3c1c(=O)n(C)c(=O)n3C)oc1ccccc12 | 1.1 | 1 | 15.8 | -6.8 | 0.1 | -15.2
COc1ccc(C(=O)NCc2ccccc2)cc1S(=O)(=O)N1CCCc2ccccc21 | 0.5 | 0.7 | 0.5 | 54.9* | 25.6 | 1.5
COc1ccc(NC(=O)CN2CCCCC2)cc1 | 0.8 | 0.2 | 8.6 | 23.7 | 76.6* | -5.5
Cc1[nH]c2ccccc2c1C(=O)CN1CCC(C(N)=O)(N2CCCCC2)CC1 | 0.8 | 1.1 | nt | 16.5 | -12.7 | nt
O=c1oc2cc(Oc3ccc(C(F)(F)F)cc3[N+](=O)[O-])ccc2c2c1CCCC2 | nt | nt | 5.9 | nt | nt | -5.2
O=C(NCc1ccc2c(c1)OCO2)c1ccc(CS(=O)(=O)c2ccc(Br)cc2)o1 | 0.1 | 0.5 | nt | 94.9* | 54.7* | nt
N#Cc1ccccc1NC(=O)Nc1cccs1 | 1.2 | 1.2 | -8.8 | -24.8 | -22.5 | 8.9
Cn1c(CNc2ccc(Cl)cc2)nc2ccccc21 | 0.2 | 0 | 10.5 | 83.6* | 98.3* | -10.7
c1ccc(-c2nc(-n3ccnc3)nc(-n3ccnc3)n2)cc1 | 0.5 | 0.4 | nt | 48.6 | 55.9* | nt
CCc1ccc(N(C(=O)CNC(=O)c2cccs2)C(C(=O)NC(C)(C)C)c2cc(OC)c(OC)c(OC)c2)cc1 (stereo unspecified) | 0.6 | 0.6 | -3.5 | 41.2 | 35.7 | 5.7
CCOC(=O)C1CCN(CC(=O)Nc2c(C(=O)OC)[nH]c3ccccc23)CC1 | 1.5 | 0.3 | -4.2 | -47.2 | 72.7* | 4.3
CC(C)c1nnc(NC(=O)C2CCCCC2)s1 | nt | nt | 3.0 | nt | nt | -4.0
Cc1ccc(C(=O)O)cc1-c1ccc(/C=C2/NC(=O)N(c3ccccc3)C2=O)o1 | 1 | 1 | 2.6 | 1.7 | -2.5 | -3.9
COCCN1Cc2cccc(C(=O)Nc3cc(OC)ccc3OC)c2C1=O | 0.6 | 0.8 | nt | 35.2 | 16.1 | nt
NC(=O)CSc1nc(-c2ccccc2)c(-c2ccccc2)o1 | nt | nt | -2.2 | nt | nt | 5.8
O=C(CCS(=O)(=O)c1ccc(Br)s1)NC1CCCCCC1 | 1 | 1.1 | -34.5 | 1.7 | -10.1 | 33.0
